Common to all, as to assay: NCI-60 one-dose screen, 48 h (100 = growth as untreated, 0 = no growth, -100 = all killed)
Details in all cases: 10 µM unless noted

The test system of experiment [1] is SR leukemia.
Experiment [2] concerns RPMI-8226 leukemia.
Experiment [3] concerns OVCAR-8 ovarian.
The subject of experiment [4] is OVCAR-5 ovarian.
The subject of experiment [5] is OVCAR-4 ovarian.
The subject of experiment [6] is SK-OV-3 ovarian.
The subject of experiment [7] is IGROV1 ovarian.
Experiment [8] concerns OVCAR-3 ovarian.
The test system of experiment [9] is HS 578T breast.
The subject of experiment [10] is NCI/ADR-RES ovarian.
Experiment [11] has as its system T-47D breast.
In experiment [12] the test system is MDA-MB-435 melanoma.
Experiment [13] relates to SW-620 colon.
Experiment [14] concerns MCF7 breast.
Experiment [15] concerns HCT-116 colon.
Experiment [16] relates to HCC-2998 colon.
Experiment [17] relates to KM12 colon.
Experiment [18] concerns BT-549 breast.

From PubChem BioAssay (NCI) come the findings set out here.

This is part of a sample that, as a whole, favours compounds with a hit. Of some 83,000 tested, about 20% had one in any assay.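 48-hour exposure, single concentration, 96-well plates; percent growth endpoint where 0 means no net growth. Active: below 10.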 Values without a mark were called inactive. Active and inactive are the calls of the source.

As to `O=C(CSc1nc2ccccc2c(=O)n1-c1ccc(S(=O)(=O)Nc2ccc(Cl)nn2)cc1)Nc1ccc(S(=O)(=O)Nc2ccc(Cl)nn2)cc1`, the growth is 87.3% in experiment [1]; 108% in experiment [2]; 103% in experiment [3]; 103% in experiment [4]; 101% in [5]; 105% in experiment [6]. In addition, the growth in experiment [7] is 107%; in [8], 108%; in [9] it was 106%; in [10], 103%; in [11] it was 98.1%; in experiment [12], 99.7%. For the same compound, the growth in experiment [13] was 98.4%; in [14], 95.3%; in experiment [15] it was 105%; in experiment [16], 120%; in experiment [17] it was 99.4%.

`C#Cc1cc(C(=O)Nc2ccc(CNCCN3CCOCC3)c(C(F)(F)F)c2)ccc1C`: the growth in [1] is 67.8%; in experiment [2], 74.5%; in [3], 105%; in [4], 98.6%; in [5] it was 79.1%; in experiment [6] it was 94.1%. Also, the growth is 101% in experiment [7]; 94.1% in experiment [8]; 81.4% in [9]; 94.3% in experiment [10]; 82.1% in experiment [11]; 94.9% in [12]. For the same compound, the growth in [13] was 97.5%; in experiment [14], 83.5%; in [15] it was 90.2%; in experiment [16], 102%; in experiment [17] it was 96.2%.

`C=CCSC1=NC2C(N(CC)C(=O)N2CC)N1/N=C/C=C/c1ccccc1OC` (configuration not stated): the growth is 16.9% in experiment [1]; 53.7% in experiment [2]; 83.5% in [3]; 105% in experiment [4]; 79.9% in [5]; 99.8% in experiment [6]. For the same compound, the growth in experiment [7] was 69%; in experiment [8], 54.6%; in experiment [9], 82.4%; in experiment [10], 53.3%; in experiment [18], 79.8%; in [12] it was 2.79% (active). Also, the growth in [13] is 69.7%; in experiment [14] it was 42.5%; in [15], 73.7%; in experiment [16], 97.8%; in experiment [17], 57.8%.

Consider `CN(C)S(=O)(=O)c1ccc(-c2nc(C(Cl)Cl)nc3cc(-c4ccccc4)nn23)cc1`, for which the growth in experiment [1] is 36.2%; in experiment [2], 86.8%; in experiment [3], 60.7%; in experiment [4], 90%; in experiment [5], 90.5%; in [6], 92.2%. The growth in experiment [7] was 66%; in experiment [8] it was 93.5%; in experiment [9], 109%; in experiment [10], 69.5%; in [11], 89.5%; in experiment [13], 49.6%. For the same compound, the growth was 72% in [14], 72.3% in experiment [15], 100% in experiment [16] and 74% in [17].

As to `CN1CCN(c2ccc(Nc3nc(NCCCNS(=O)(=O)c4ccc(Cl)cc4)c4sccc4n3)cc2)CC1`, the growth was 5.77% (active) in [1]; 4.97% (active) in experiment [2]; 17% in experiment [3]; 39.5% in experiment [4]; -0.0486% (active) in experiment [5]; 54.1% in experiment [6]. The growth in experiment [7] was 25.9%; in [8], -6.9% (active); in experiment [9] it was 20.2%; in experiment [11] it was 11.6%; in experiment [18], -70.2% (active); in experiment [12], 7.33% (active). Further, the growth is 20.7% in [13]; 20% in experiment [14]; 1.81% (active) in experiment [15]; 20% in experiment [16]; 23.3% in experiment [17].

With `Cc1nc(/N=C(N)/N=C(\N)c2cccc(Br)c2)sc1C`, the growth in experiment [1] is 35.6%; in [2] it was 55.1%; in experiment [3], 58.2%; in experiment [4] it was 71.1%; in [5], 87.3%; in [6], 67.8%. Also, the growth in experiment [7] is 52.3%; in experiment [8], 47.2%; in [9], 73.1%; in experiment [10], 36.1%; in experiment [11] it was 56.4%; in [18], 84.7%. Also, the growth in experiment [13] is 33%; in experiment [14], 13.2%; in experiment [15] it was 25.4%; in experiment [16], 64.9%; in experiment [17] it was 37.4%.

As for `CCCC[n+]1ccc(SCC(=O)n2ccc3ccccc32)c2ccccc21`, the growth in experiment [1] was 56.3%; in experiment [2] it was 59.5%; in experiment [3], 92.7%; in experiment [4], 103%; in [5], 72.1%; in experiment [6], 88.9%. Further, the growth in experiment [7] was 83.3%; in [8] it was 91.8%; in experiment [9], 99.6%; in experiment [10], 110%; in [11], 73.3%; in experiment [12] it was 101%. Moreover, the growth is 102% in [13]; 83% in experiment [14]; 93.1% in experiment [15]; 109% in experiment [16]; 92.5% in experiment [17].

For the compound `N#Cc1c(-c2cccs2)cc(-c2cnccn2)nc1SCC(=O)N/N=C/c1ccc(Cl)cc1`, the growth in experiment [1] is 87.1%; in experiment [2], 97.6%; in experiment [3], 104%; in [4], 112%; in experiment [5], 105%; in [6] it was 114%. The growth was 109% in experiment [7]; 117% in experiment [8]; 103% in experiment [9]; 102% in experiment [10]; 93.8% in [11]; 107% in experiment [18]. Further, the growth was 93.1% in [13]; 84.6% in experiment [14]; 57.8% in experiment [15]; 119% in [16]; 96.5% in experiment [17].

Regarding `Cc1ccc2c(n1)C(=O)C(Cl)=C(Nc1cc(C(F)(F)F)cc(C(F)(F)F)c1)C2=O`, the growth was 7.46% (active) in [1]; 6.65% (active) in experiment [2]; 87.8% in experiment [3]; 109% in [4]; -84.8% (active) in [5]; 110% in experiment [6]. In addition, the growth was 27.8% in [7]; 37.3% in experiment [8]; 92.8% in [9]; 99.7% in experiment [10]; -9.18% (active) in experiment [11]; 115% in experiment [18]. Also, the growth was 2.41% (active) in experiment [13]; -24.9% (active) in [14]; 42% in experiment [15]; 96.5% in experiment [16]; 97% in experiment [17].
